Laboratory results as given in the supplement of paper PMC12636033.
± gives the standard deviation of the averaged measurements. The full ranking holds about 33,000 sequences; the median of “E-score (rank enrichment, -0.5 to 0.5)” is about -0.0075, and the highest 2% start at about 0.23. The list comes from a sample in which the highest values are over-represented; it also holds similar and randomly drawn sequences.

System: WT Max(13-93) synthetic (M65Nle)
Assay: PBM 8-mer E-score (E-score (rank enrichment, -0.5 to 0.5)); higher = stronger preferential binding
Protocol: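 Protein binding microarray (universal PBM chip covering all 10-mers in fixed probe flanks) with chemically synthesized human Max(13-93) bHLH-LZ analogs (not full-length Max) bearing noncanonical residues (hArg, Tha, Aib, Nle at 65) and aromatic Cys staples. Read-out per 8-mer (and its reverse complement): E-score (rank-based enrichment, -0.5 to 0.5) and Z-score of median probe intensity.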

Row | Sequence | PBM 8-mer E-score
1 | TATGAATA | 0.151 ± 0.12
2 | ATAACTAC | 0.239 ± 0.077
3 | GATGTTTA | 0.0913 ± 0.016
4 | CCAGGCGG | -0.0313 ± 0.028
5 | ATCATTAA | 0.238 ± 0.023
6 | ACAGCAGA | -0.0839 ± 0.019
7 | AAAGTATT | 0.118 ± 0.043
8 | ATTTTGTA | 0.237 ± 0.051
9 | AATACCAG | -0.0097 ± 0.088
10 | TAAGTTGA | 0.0328 ± 0.044
11 | CTGTGAAA | 0.00343 ± 0.13
12 | GAGTGGTA | -0.108 ± 0.011
13 | ACGTAAAG | 0.281 ± 0.033
14 | ATCAATTC | 0.0046 ± 0.15
15 | AAAGACAG | 0.091 ± 0.049
16 | ATGCATTA | 0.265 ± 0.055
17 | CACGTTCA | 0.163 ± 0.018
18 | CTGCTGTA | -0.271 ± 0.066
19 | ATGCCCGC | 0.00379 ± 0.056
20 | GTTAATTA | 0.13 ± 0.14
21 | CAGCATGC | 0.237 ± 0.04
22 | AACATGGG | 0.231 ± 0.047
23 | GATAAAGC | 0.179 ± 0.094
24 | GATGTGAA | 0.15 ± 0.0086
25 | AGATGGTG | 0.00749 ± 0.089

Row | Sequence | PBM 8-mer E-score
26 | CCTACTGC | -0.0303 ± 0.015
27 | GACGAATA | 0.17 ± 0.011
28 | ACCATATG | 0.221 ± 0.0037
29 | CTGTGTTA | 0.0459 ± 0.023
30 | CTCATTAA | 0.204 ± 0.07
31 | TAGTCCCA | -0.054 ± 0.018
32 | CATTAGAA | 0.0359 ± 0.086
33 | AAGAACAG | 0.137 ± 0.033
34 | GTATTAGA | 0.223 ± 0.014
35 | ATGCATCG | 0.0483 ± 0.15
36 | CAGAGCGA | -0.0911 ± 0.044
37 | CTGTGCCC | -0.035 ± 0.08
38 | AATTATAA | 0.214 ± 0.072
39 | AACATGCC | 0.093 ± 0.12
40 | AAAGAATA | 0.241 ± 0.039
41 | AAAATGTG | 0.205 ± 0.015
42 | ACTAGTAG | 0.11 ± 0.088
43 | ATAGTCAG | 0.0518 ± 0.079
44 | ATGTTAAG | 0.107 ± 0.028
45 | CAGTGATG | 0.0281 ± 0.13
46 | AAAAGGGG | 0.0924 ± 0.053
47 | AGCTCAAA | -0.101 ± 0.07
48 | TAATAACA | 0.131 ± 0.0072
49 | CTATTACA | 0.14 ± 0.048
50 | CATAATTC | -0.0543 ± 0.0058

Row | Sequence | PBM 8-mer E-score
51 | CTTTTCTA | 0.0691 ± 0.035
52 | ATACGCAA | 0.241 ± 0.0012
53 | CATAAAAC | 0.0726 ± 0.027
54 | CACGAGTA | 0.237 ± 0.0057
55 | ATAAAAAT | 0.209 ± 0.032
56 | CAAAAAGC | -0.0124 ± 0.093
57 | AACGTTTA | 0.146 ± 0.049
58 | ACCATGTA | 0.162 ± 0.065
59 | ATACATTC | 0.285 ± 0.006
60 | ACTGTGCA | -0.0882 ± 0.057
61 | CCGTGTCG | -0.151 ± 0.011
62 | CGCAATGC | -0.0961 ± 0.12
63 | GACCCCTA | -0.156 ± 0.13
64 | AAACACGC | 0.24 ± 0.054
65 | ACATGAAC | 0.0506 ± 0.02
66 | AGATACAT | 0.245 ± 0.022
67 | CCACGTTC | 0.0954 ± 0.045
68 | GTAAAACA | 0.142 ± 0.14
69 | ACATGCGG | 0.14 ± 0.056
70 | CATTTGAC | 0.0512 ± 0.021
71 | AAGAACTA | 0.204 ± 0.045
72 | TACATACA | 0.275 ± 0.015
73 | AATGTGGG | 0.18 ± 0.032
74 | GAACCTAA | -0.143 ± 0.099
75 | CTTTGAAA | 0.0996 ± 0.023

Row | Sequence | PBM 8-mer E-score
76 | TGAGCTCA | -0.206 ± 0.065
77 | AAGTGATC | 0.00227 ± 0.17
78 | AAACGCAG | -0.069 ± 0.017
79 | ATCACACG | 0.199 ± 0.029
80 | CATACATA | 0.17 ± 0.086
81 | GAAAAATA | 0.198 ± 0.08
82 | ATCCACAA | 0.0288 ± 0.05
83 | TGGTAAAA | 0.0895 ± 0.03
84 | GAAAACAA | 0.206 ± 0.059
85 | GAAAACAC | 0.0469 ± 0.11
86 | AAGAAATA | 0.129 ± 0.0058
87 | AAGCTGGA | -0.0702 ± 0.12
88 | GCAAGCAA | -0.0138 ± 0.026
89 | GTTTTGCA | 0.108 ± 0.019
90 | CACATGCG | 0.29 ± 0.047
91 | AGGGCTAT | -0.0385 ± 0.038
92 | ACATGGAG | 0.198 ± 0.015
93 | CTTGCCAA | 0.0438 ± 0.04
94 | CTATGTTA | 0.16 ± 0.052
95 | GAAACAAA | 0.238 ± 0.025
96 | TGCCACAA | -0.0153 ± 0.13
97 | ACCGGAAA | -0.104 ± 0.11
98 | ACATGTTC | 0.246 ± 0.016
99 | TGATCGAA | 0.0153 ± 0.063
100 | ATATTAGG | 0.244 ± 0.036

Row | Sequence | PBM 8-mer E-score
101 | ATAGCAGG | -0.0492 ± 0.15
102 | ATACGCTC | 0.0772 ± 0.0077
103 | AAACTACT | 0.232 ± 0.034
104 | AAATTATA | 0.237 ± 0.0041
105 | AAAATATG | 0.21 ± 0.0022
106 | CGGCAATC | -0.205 ± 0.029
107 | GACGTGTA | -0.0197 ± 0.094
108 | CGTGTGCA | 0.3 ± 0.047
109 | AGGTGTAT | 0.136 ± 0.019
110 | CCGGTCCA | -0.194 ± 0.12
111 | CGTGGAAG | 0.176 ± 0.0075
112 | GTGAGGGA | -0.116 ± 0.061
113 | CATATTAA | 0.306 ± 0.014
114 | GAGCCGGC | -0.26 ± 0.041
115 | TATTATAA | 0.291 ± 0.094
116 | CTCCCAGA | -0.18 ± 0.049
117 | ACGCGGAC | 0.112 ± 0.0026
118 | AGCAGCTA | -0.199 ± 0.04
119 | ACGTGAGT | 0.327 ± 0.035
120 | GCACGTGC | 0.489 ± 0.0044
121 | AAATGGTG | -0.0479 ± 0.077
122 | ATAGCCTG | -0.155 ± 0.11
123 | TACGCCAA | 0.0646 ± 0.021
124 | ACGCATGG | 0.243 ± 0.026
125 | AAATGTAG | 0.144 ± 0.015

Row | Sequence | PBM 8-mer E-score
126 | TCTTACCA | -0.0372 ± 0.041
127 | ACTGCGCT | 0.0213 ± 0.097
128 | AAACAAAA | 0.284 ± 0.023
129 | ACGTGTCT | 0.363 ± 0.00056
130 | CAAAACAC | 0.073 ± 0.066
131 | ACCCCGTG | 0.0605 ± 0.035
132 | GTGTTATA | 0.215 ± 0.0088
133 | GCGTTATA | 0.108 ± 0.025
134 | GCGTGTAC | 0.125 ± 0.015
135 | GCGTGCAC | 0.215 ± 0.033
136 | CATGCTGA | 0.169 ± 0.029
137 | CCTCGACC | -0.128 ± 0.09
138 | GACATGCA | 0.144 ± 0.07
139 | ATGGTTTA | 0.161 ± 0.047
140 | ACGTTCGA | -0.101 ± 0.043
141 | CCAACCGC | -0.126 ± 0.13
142 | CCATGATA | 0.0793 ± 0.032
143 | CAAAATAC | 0.189 ± 0.047
144 | AGGATCTG | -0.1 ± 0.11
145 | ACATTTCT | 0.152 ± 0.0081
146 | AGTGGAAA | 0.164 ± 0.094
147 | CGTCGAAG | -0.152 ± 0.018
148 | GTACACGA | 0.246 ± 0.037
149 | CGCTAGTA | -0.0479 ± 0.0027
150 | GAAAAGGC | 0.253 ± 0.15

Row | Sequence | PBM 8-mer E-score
151 | CGATATAC | 0.0759 ± 0.16
152 | CCTACACG | -0.0643 ± 0.072
153 | AGACTGGC | -0.174 ± 0.07
154 | TATATAGA | 0.104 ± 0.084
155 | CACACGCG | 0.302 ± 0.017
156 | ACATCTCA | 0.146 ± 0.089
157 | GAAGCTCA | -0.152 ± 0.13
158 | ATGCATGA | 0.244 ± 0.02
159 | AGATGTTC | -0.10933 ± 4.9e-05
160 | GAAACATC | 0.0695 ± 0.12
161 | AAAGGATC | -0.108 ± 0.042
162 | CCGTGGCA | -0.0466 ± 0.052
163 | ATGGTAAC | 0.159 ± 0.045
164 | GAAATCCA | -0.0865 ± 0.057
165 | ACATTGTC | 0.19 ± 0.033
166 | CTAGTGGC | -0.019 ± 0.044
167 | GGACGCGA | -0.0617 ± 0.22
168 | AACGTAAT | 0.248 ± 0.037
169 | ACAATGCC | 0.0109 ± 0.11
170 | CTTACAAC | -0.0407 ± 0.16
171 | ACGAAAAA | 0.221 ± 0.056
172 | AATCACGT | 0.399 ± 0.04
